This note sets out measurements from PubChem BioAssay (NCATS).

Results filed as inconclusive are left out. Entries that show only a call come without a potency. Calls of active or inactive are those of the source. Calls come from the whole dose curve; as a rule, active = well fitted curve in the direction sought with a large enough effect; inconclusive = small, poorly fitted or top-dose-only effect, or another doubt; inactive = no such curve, though single readings can be large; an effect the other way counts as inactive or inconclusive.

Assay [1] can be described thus: qHTS Screen of the MIPE 4.0 Collection Against Ewings Sarcoma (RDES) (AID 1259252). Note: nearly all actives have a fitted effect of over 35% in size. Note: potency is the fitted concentration of half-maximal effect. The text has this: (§1) There is a large unmet medical need for treatments for Ewing sarcoma, a pediatric sarcoma. We sought to identify compounds that inhibited Ewing sarcoma cells in vitro with the goal to then test promising drugs in two drug combinations in vitro to look for synergistic drug combinations. Promising combinations would then proceed to additional validation, including in vivo testing.
(§2) Using the NCATS developed oncology compound library called the Mechanism of Interrogation Plate (MIPE), four Ewing sarcoma cell lines were evaluated (TC32, TC71, RDES, EW8). Compounds, in a 12-point titration series, were incubated with cells for 48 hours and the read out was cell viability (CellTiter-Glo from Promega). These initial experiments were used to select appropriate concentrations of each single agent for subsequent two-drug matrix combinations such that the concentrations in the matrices would span both activity and non-activity.
(§3) Cells, in the log phase of growth, were seeded in 5 uL of RPMI plus 5% FBS, […] L-glutamine, 100 U/ml penicillin and 100 ug/ml streptomycin into 1536-well solid-bottom white tissue culture treated Greiner Bio One Plates (789173-F) using a MultiDrop Combi (Thermofisher Scientific) dispenser and a small sterile cassette. […] Plates were incubated at room temperature for 10 minutes prior to reading the luminescence on the Viewlux (PerkinElmer). […]
A general note: qHTS replaces the single test concentration by a dilution series.

A short description of assay [2]: qHTS Screen of the MIPE 4.0 Collection Against Ewings Sarcoma (TC32) (AID 1259256). Note: nearly all actives have a fitted effect of over 45% in size. Note: potency is the fitted concentration of half-maximal effect.
Description: as §1, §2, §3

Assay [3] in a line: qHTS assay for measurement of the activity of small molecule inhibitors on Zika virus induced Caspase-3 activity in human iPSC derived neural progenitor cells (hNPCs) (AID 1224857). Note: nearly all actives have a fitted effect of over 65% in size. The gist of the method: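 Caspase-3/7 induction by a 6-hour ZIKV infection was quantified with a luminescent Caspase-Glo 3/7 reagent incubated 30 minutes at room temperature. Compounds were preincubated with hNPCs for 1 hour; inhibition was calculated against uninfected and infected control wells.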

Assay [4] in a line: qHTS assay for measurement of the activity of small molecule inhibitors on Zika virus induced Caspase-3 activity in human astrocytoma cells (AID 1224859). The method in brief:
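In SNB-19 cells plated at 250 cells/well and grown 16-20 h, compounds were applied 1 h before ZIKV (2 FFU/cell). Six hours later caspase-3/7 luminescence was recorded.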

A short description of assay [5]: qHTS assay to identify small molecule inhibitors of chordoma cells - UCH-1 (AID 1259355). Note: nearly all actives have a fitted effect of over 55% in size. The method in brief: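 Screening used approved and investigational drugs in 15-point titration against 800 seeded cells per well. A fixed combination of auranofin with camptothecin, doxorubicin, rubitecan and topotecan followed compound addition, and growth was scored by CellTiter-Glo after 48hr.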

Assay [6] in a line: qHTS assay to identify small molecule inhibitors of chordoma cells - UCH-2 (AID 1259356). Note: series mostly up to about 46 µM.

For the compound `C[C@@H]1C[C@@H]([C@H](O)CC2CC(=O)NC(=O)C2)C(=O)[C@@H](C)C1`, the Potency is 418 nM (active) in assay [1] and 132 nM (active) in assay [2].
For `O=C(O)c1nn(Cc2ccc(Cl)cc2Cl)c2ccccc12`, the Potency entry in assay [1] was “inactive”.
Consider `COc1ccc(C(=O)N2CCCC2=O)cc1`, for which the Potency entry in assay [2] was “inactive”.
As to `CNC(C)Cc1ccccc1OC` (stereo not given), the Potency result in assay [3] was “inactive”. For the same compound, the outcome in assay [4] was inactive.
With `CCOP(=S)(OCC)O/N=C(\C#N)c1ccccc1`, the Potency entry in assay [3] was “inactive”. In addition, in assay [4], the call was inactive.
With `O=C(N[C@@H]1N=C(c2ccccc2F)c2cccc3c2N(CC3)C1=O)c1cc2ccccc2[nH]1`, the Potency entry in assay [3] was “inactive”. Besides, the outcome in assay [4] was inactive.
`COc1cc(CC#N)cc(OC)c1OC`: the Potency entry in assay [3] was “inactive”. In assay [4], the call was inactive.
Turning to `CNC(C)Cc1ccc2c(c1)OCO2` (stereo not given), the Potency result in assay [3] was “inactive”. The result in assay [4] was inactive.
`COP(=S)(OC)Oc1ccc(S(N)(=O)=O)cc1`: the Potency entry in assay [3] is “inactive”. Further, the outcome in assay [4] was inactive.
In the case of `CN(C)CCc1c[nH]c2ccc(O)cc12`, in assay [3], the Potency result was “inactive”. Further, the call in assay [4] was inactive.
`C[C@H](CN1CCOCC1)C(C(=O)N1CCCC1)(c1ccccc1)c1ccccc1`: the Potency entry in assay [3] is “inactive”. The result in assay [4] was inactive.
For `CC1Sc2c(C(=O)O)c(=O)c3cc(F)c(N4CCNCC4)cc3n21` (stereo not given), the Potency entry in assay [3] is “inactive”. For the same compound, in assay [4], the outcome was inactive.
`COc1cc(C[C@@H](C)N)c(OC)cc1C`: the Potency entry in assay [3] is “inactive”. In addition, the compound was classed as inactive in assay [4].
Take `CC1COC2(c3ccccc3Cl)c3cc(Cl)ccc3NC(=O)CN12` (stereo not given): the Potency entry in assay [3] was “inactive”. For the same compound, in assay [4], the compound was called inactive.
Take `CCN(CC)Cc1nccn1-c1ccc([N+](=O)[O-])cc1C(=O)c1ccccc1Cl`: the Potency result in assay [3] was “inactive”. Besides, in assay [4], the outcome was inactive.
Turning to `CCO[C@H]1O[C@@H]2OC3(C)CC[C@H]4[C@H](C)CC[C@@H]([C@H]1C)[C@@]24OO3`, in assay [3], the Potency result was “inactive”. Besides, the outcome in assay [4] was inactive.
In the case of `CCCN(CCC)CCc1c[nH]c2ccccc12`, in assay [3], the Potency result is “inactive”. The compound was classed as inactive in assay [4].
As for `COc1ccc2c3c1O[C@H]1[C@@H](O)C=C[C@H]4[C@@H](C2)N(C)CC[C@@]341`, in assay [3], the Potency result was “inactive”. Moreover, the outcome in assay [4] was inactive.
Turning to `CCOC(=O)NC(C)(C)Cc1ccc(Cl)cc1`, in assay [3], the Potency entry was “inactive”. For the same compound, in assay [4], the compound was classed as inactive.
Regarding `CC(Cc1ccc2c(c1)OCO2)NO` (stereo not given), the Potency entry in assay [3] is “inactive”. The compound was called inactive in assay [4].
For `C1CN2CCC1CC2`, in assay [3], the Potency entry was “inactive”. Besides, the result in assay [4] was inactive.
As to `O=C(O)Cc1ccccc1`, in assay [3], the Potency result is “inactive”. In assay [4], the result was inactive.
As to `Nc1ccc(Cl)cc1C(=O)c1ccccc1F`, in assay [3], the Potency entry was “inactive”. For the same compound, the outcome in assay [4] was inactive.
Take `COc1cc(CC(C)N)cc2c1OCO2` (stereo not given): in assay [3], the Potency entry is “inactive”. Further, the result in assay [4] was inactive.
Turning to `CC#C[C@]1(O)CC[C@H]2[C@@H]3C[C@H](C)C4=CC(=O)CC[C@]4(C)[C@H]3CC[C@@]21C`, the Potency result in assay [3] is “inactive”. Further, the compound was called inactive in assay [4].
With `CCOC(=O)C(c1c(O)c2ccccc2oc1=O)c1c(O)c2ccccc2oc1=O`, the Potency entry in assay [3] is “inactive”. Further, the result in assay [4] was inactive.
As for `O=C(CBr)Nc1ccc(Cl)cc1C(=O)c1ccccc1F`, the Potency entry in assay [3] is “inactive”. For the same compound, the call in assay [4] was inactive.
On to `Sc1ccccc1Cl`, for which the Potency entry in assay [3] was “inactive”. For the same compound, the call in assay [4] was inactive.
With `COc1ccc2c(C(=O)c3ccc(Cl)cc3)c(C)n(CC(=O)O)c2c1`, the Potency entry in assay [3] was “inactive”. In addition, the compound was called inactive in assay [4].
For the compound `CN(C)CCc1c[nH]c2ccccc12`, the Potency result in assay [3] is “inactive”. The compound was called inactive in assay [4].
`O=C1CN2CCOC2(c2ccccc2Cl)c2cc(Cl)ccc2N1` (stereo not given): in assay [3], the Potency entry is “inactive”. Besides, the call in assay [4] was inactive.
Consider `CCc1cc(OC)c(C[C@H](C)N)cc1OC`, for which the Potency entry in assay [3] is “inactive”. For the same compound, the result in assay [4] was inactive.
For `COc1ccc2[nH]cc(CCN(C(C)C)C(C)C)c2c1`, in assay [3], the Potency entry was “inactive”. For the same compound, the call in assay [4] was inactive.
`NC1(c2ccccc2)CCCCC1`: in assay [3], the Potency entry is “inactive”. Besides, in assay [4], the call was inactive.
`C[C@]12CC[C@H]3[C@@H](CCC4=CC(=O)CC[C@@H]43)[C@@H]1CC[C@@H]2O`: the Potency entry in assay [3] is “inactive”. For the same compound, the call in assay [4] was inactive.
In the case of `CC[C@H]1C[C@H]2[C@@H]3CCC4=CC(=O)CC[C@@H]4[C@H]3CC[C@]2(C)[C@H]1O`, in assay [3], the Potency result was “inactive”. In addition, the compound was called inactive in assay [4].
As for `ClCc1cccc(Cl)c1`, the Potency entry in assay [3] is “inactive”. Also, in assay [4], the outcome was inactive.
Regarding `CCC(=O)OC1(c2ccccc2)CCN(C)CC1`, the Potency result in assay [3] was “inactive”. Moreover, the compound was called inactive in assay [4].
For the compound `CC(CC(C(N)=O)(c1ccccc1)c1ccccc1)N(C)C` (stereo not given), in assay [3], the Potency entry is “inactive”. Moreover, the result in assay [4] was inactive.
`Nc1ccccc1C(=O)OCC(O)CO` (stereo not given): the Potency entry in assay [3] was “inactive”. In addition, the compound was called inactive in assay [4].
In the case of `CC1N=C(N)OC1c1ccccc1` (stereo not given), in assay [3], the Potency result is “inactive”. Also, in assay [4], the outcome was inactive.
In the case of `C=CC[C@]1(O)CC[C@H]2[C@@H]3CCC4=CC(=O)CCC4=C3C=C[C@@]21C`, the Potency result in assay [3] is “inactive”. The compound was classed as inactive in assay [4].
`C[C@]12CC[C@H]3[C@@H](CCC4=CC(=O)CC[C@@]43C)[C@@H]1CC[C@@H]2C(=O)O`: in assay [3], the Potency result is “inactive”. For the same compound, the compound was classed as inactive in assay [4].
As for `C#C[C@]1(O)C=C[C@H]2[C@@H]3CCC4=CC(=O)CC[C@@H]4[C@H]3CC[C@@]21CC`, the Potency entry in assay [3], in assay [5] and in assay [6] was “inactive” each time. Besides, the result in assay [4] was inactive.
Turning to `CN1C(=O)[C@@H](NC(=O)c2cc3ccccc3[nH]2)N=C(c2ccccc2)c2ccccc21`, the Potency result in assay [3], in assay [5] and in assay [6] was “inactive” each time. Moreover, in assay [4], the compound was called inactive.
For `CC(C)(O)C(Cl)(Cl)Cl`, the Potency result in assay [3], in assay [5] and in assay [6] was “inactive” in each case. The call in assay [4] was inactive.
Take `OC(c1ccccc1)(c1ccccc1)C1CCNCC1`: the Potency result in assay [3], in assay [5] and in assay [6] was “inactive” throughout. Besides, in assay [4], the compound was called inactive.
Consider `C[C@]12CC[C@H]3[C@@H](CC=C4C[C@@H](O)CC[C@@]43C)[C@@H]1CC[C@@H]2O`, for which the Potency result in assay [3], in assay [5] and in assay [6] was “inactive” in each case. Besides, the compound was classed as inactive in assay [4].
With `NCc1cccnc1`, the Potency result in assay [3], in assay [5] and in assay [6] was “inactive” in each case. In addition, the compound was classed as inactive in assay [4].
For `ClC1=C(Cl)C2(Cl)C(CBr)CC1(Cl)C2(Cl)Cl` (stereo not given), the Potency entry in assay [3], in assay [5] and in assay [6] was “inactive” throughout. In addition, the compound was called inactive in assay [4].
Consider `CC(C)=C[C@@H]1[C@@H](C(=O)OCc2coc(Cc3ccccc3)c2)C1(C)C`, for which the Potency result in assay [3], in assay [5] and in assay [6] was “inactive” in each case. The result in assay [4] was inactive.
For `C[N+]1(CCC(C(N)=O)(c2ccccc2)c2ccccc2)CCCCC1`, the Potency entry in assay [3], in assay [5] and in assay [6] was “inactive” each time. The outcome in assay [4] was inactive.
